These results are taken from the supplement of paper PMC11417369.

In all, about 25,000 sequences were measured (“ln(normalized median fluorescence intensity)”: median about 7.1, highest 2% from about 10 on). Only a selection was taken, and the highest values are over-represented in it overall.

The subject of this assay is PfSIP2 AP2 domain 1 (GST-tagged). Description: gcPBM binding intensity (ln(normalized median fluorescence intensity)); higher = stronger DNA binding. A digest of the protocol: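 GST-tagged P. falciparum DNA-binding domains, expressed in E. coli (about 25 μg on average), were applied for 1 h to an Agilent 4 × 180k array of primer-extended double-stranded 36-bp intergenic genomic probes plus negative controls. The binding buffer was 1× PBS with 1% milk, 0.2 mg/ml BSA, 0.5% salmon testes DNA and 0.03% Triton X-100. Bound protein was detected with Alexa488 anti-GST antibody and scanned at 488 nm. Binding intensity is the highest Masliner-normalised natural-log median intensity across replicate spots of either probe orientation.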
Take “AACAACAACTAATATGCACACATTTAAAAACAAAAT [CACACA_site2440]”: the “gcPBM binding intensity (ln)” value was 7.5.
With “AAAACAATAATATACTGTACATATATATAATAACAT [XGTACX_site6188]” the figure was 7.13.
Regarding “TTTTGTTTTTAGTTTATACACACCATATTAATATAA [CACACA_site3102]”, the “gcPBM binding intensity (ln)” value was found to be 7.27.
With “TACTATATCGATACCAGTACAGATTTATAAATAATA [XGTACX_site7491]”, the “gcPBM binding intensity (ln)” value was determined as 6.94.
Consider TATGGGTTTATATAGGTGCAATATATGTATATATAA, for which the “gcPBM binding intensity (ln)” value came out at 10.2.
With “AGAAAGGTGGTATTAAAAGAATAACCTATGAATAAA [GTGCAC_negctrl_site325]” the figure was 6.79; with “TATATATATATATTCACACATAAAAATAAAATAAAA [CACACA_site4774]”, 8.88.
“AAGTAGTGTTAATACTGTACTTATATTTTTTATTAT [XGTACX_site8264]”: the “gcPBM binding intensity (ln)” value turned out to be 6.92.
On to “TTTTAACATATAAGTACACACATATAATCAATCATA [CACACA_site2325]”, for which the “gcPBM binding intensity (ln)” value was 7.25.
In the case of “CCATAGATATTTTATACACACATATAATATATTAAT [CACACA_site373]” it was 7.17; in that of “TCATATTTCCATAGGAGTACATAAAAAAAATAATAT [XGTACX_site7601]”, 7.06; in that of “TATAAATATATGTATGCACACATTTTTTTTGGAAAA [CACACA_site1070]”, 8.1.
Regarding “AATATATAGAGAGATATGCACACTGTATGAATGCAC [CACACA_site2677]”, the “gcPBM binding intensity (ln)” value worked out at 10.3.
For the sequence “AATATTTTTCAATTTCATGTGCATTCATTGAAGTTA [CACACA_negctrl_site1232]”, the “gcPBM binding intensity (ln)” value was determined as 7.34.
Take “ATAATTTCAATATTTAATATCATATATATATATTTT [GTGCAC_negctrl_site713]”: the “gcPBM binding intensity (ln)” value is 6.94.
As to “TATATATATATAAGTGCACACTGAACCAAGAAAATT [CACACA_site5637]”, the “gcPBM binding intensity (ln)” value is 9.97.
Turning to “TTTTAATTTATTTATGCACACATATATAATTACACA [CACACA_site8126]”, the “gcPBM binding intensity (ln)” value amounted to 7.52.
For “TTATCTCTACAAAGTGCACACACGTAAAAACATATA [CACACA_site3957]”, the “gcPBM binding intensity (ln)” value stood at 10.4.
With “CAAAAGGATATGCACACACACACACGGATATTTATA [CACACA_site7099]” the figure was 7.41.
With “TAAACATAAATATGCACACATATACAGATATTCATA [CACACA_site5471]” the figure was 7.04; with “ATATGAAAGGTGTACACACGCACACCCAAAAAAATA [CACACA_site2911]”, 7.93; with “ATAATATTTAGGTGTGCACACAAACATACATATATA [CACACA_site9120]”, 8.81.
For the sequence “ATGAATAAATTAAAAATGCACACTTTGATGGGTACA [CACACA_site2157]”, the “gcPBM binding intensity (ln)” value was determined as 7.46.
For “TCAACCAAAACATAAGCATGCAATATATTTTTATAC [TGCATGCA_site560]”, the “gcPBM binding intensity (ln)” value came out at 7.16.
With “TCTTTTTTAAATAAAAGTACAAAAAAAAATAAAAAA [XGTACX_site2670]” the figure was 6.93.
As for “ATTATAAAAGAATTTTTTTTTATTTCATTAAAATAT [CACACA_negctrl_site1137]”, the “gcPBM binding intensity (ln)” value came out at 6.57.
Consider “GTAAGAAAGAAAGGAAGTACGTAAGAAAGTAAGAAC [XGTACX_site1239]”, for which the “gcPBM binding intensity (ln)” value turned out to be 7.27.
Take “CAAAACAAAGTTGCCGCACACAGATACGCACCCAAG [CACACA_site3455]”: the “gcPBM binding intensity (ln)” value is 11.9.
With “AAATATAAAGTGCACACACACAAAAAAAGAAAAAAA [CACACA_site6452]” the figure was 11.2; with “CGCGCCCAGAAACACACACACACACCGATATATATA [CACACA_site5250]”, 7.62; with “TCTTTGTATATATGTTCATTTGTAATATATATTCAT [TGCATGCA_negctrl_site467]”, 7.18.
“TATTTTATCATTTGCACACGCACACCGACATAAAAA [CACACA_site4348]”: the “gcPBM binding intensity (ln)” value turned out to be 7.71.
In the case of “TATTAATTTATTTGTTGTACGTAAATATGCTTGTTT [XGTACX_site6591]” it was 7.26; in that of “GCACCCTGTATGAATGCACACATTCATAGAATTGCT [CACACA_site5475]”, 8.46.
As to “AGAAAAATTCTAAGAACATGCAAAAAAATAAAAAAA [TGCATGCA_site293]”, the “gcPBM binding intensity (ln)” value turned out to be 6.84.
As to “ATTATATAATAATGCATGCACCTTATTTTCATTTCA [GTGCAC_site9922]”, the “gcPBM binding intensity (ln)” value was determined as 10.7.
With “TTTAAAAAATAATATTGTACTATTCTCCCAATTTCT [XGTACX_site7079]”, the “gcPBM binding intensity (ln)” value was 6.57.
With “TGTATAAAAAACTAATGTACAAATGACAAGATATCT [XGTACX_site4600]” the figure was 6.9.
As for “AAAAAAAAAAAAAACACACAGAACAATATATAAATA [CACACA_site982]”, the “gcPBM binding intensity (ln)” value came to 7.11.
On to “ATATCAAATTCTGAAACACACAAAATTACACCTCTA [CACACA_site169]”, for which the “gcPBM binding intensity (ln)” value is 7.06.
On to “TAAAATTAAATGAAATCATTATTCATTTTTATTTTA [CACACA_negctrl_site1281]”, for which the “gcPBM binding intensity (ln)” value came out at 6.67.
In the case of “GCAATTTTTTTTAAGAGTACTAATATATTATAGTGG [XGTACX_site7316]”, the “gcPBM binding intensity (ln)” value amounted to 7.11.
In the case of “CACGTGAAAATACAAGCATGCAAGCTTTTTTTTTCT [TGCATGCA_site642]” it was 6.53; in that of “TGTATATAATCGAGTGCACACACAAAAAAAAAGTGA [CACACA_site8417]”, 10.4.
For “GATATATTTTATATATGTACATACAATGGTAAATAT [XGTACX_site2759]”, the “gcPBM binding intensity (ln)” value came out at 7.09.
Take “TTTTTTTTTTTTTGGTGTACCATAGGTAAAATGATT [XGTACX_site8020]”: the “gcPBM binding intensity (ln)” value is 7.2.
